About 3,700 (7%) of roughly 53,000 sequences were called active. The entries come from a sample that favours actives as a whole. A number with no mark means an inactive call.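 How the source made its calls: active means gene knockdowns whose robust z-score for IL-1 alpha signal is at least 2 or at most -2, so actives lie on both sides; inactive means the rest.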

A short description of the assay: Components of the Cytosolic LPS Sensing Pathway: Gene Identification via Genome-wide siRNA Screen.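 Further: robust z of the log signal after scaling to non-targeting control siRNA wells of the plate.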 As to conditions: RAW264.7 macrophages, IL-1a HTRF, actives lie on both sides, screened at 100 nM (by protocol), cells primed 5 h with Pam3CSK4 first. The method, boiled down:
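Read-out: IL-1a HTRF on supernatant, divided by plate negative-control median ×100, log-transformed and converted to robust z-score. Cells were RAW264.7 given 100 nM siRNA, Pam3CSK4-primed 5 hours, then LipidA-transfected 24 hour.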
Take GGCUGUCAAAACAGUGCUCTT against Hmgcs2: the z-score is 1.45.
For GCCUGUCUGCCUUUGCUUCTT against H4c9, the z-score is 2.47 (active).
For the sequence CCUGCUAAGAGAGUACUAUTT against Pglyrp2, the z-score is 1.51.
GGAGAGAAGAAAAAGAAGGTT against Rrbp1: the z-score was 0.647.
Take CCAAUUUGUCAAAACAAUCTT against Slit2: the z-score was 0.681.
Turning to GCCAGAACCUGACUUAUAUTT against Mia2, the z-score was -0.0793.
On to GGAUUUCUCUGCCUGUACUTT against Gdpgp1, for which the z-score is 0.37.
Turning to GGCAGCUAAGUACGUUCAUTT against Gba, the z-score is 0.177.
Turning to CCCAAAUACUCCAAUUAUATT against Fzd3, the z-score is 0.289.
Regarding GCACUGUUUGUGCAAACAATT against C130071C03Rik, the z-score was -2.22 (active).
In the case of UUUAUACUUCCCUGAUUUUTT against Olfr943 it was -0.409; in that of CGGAUCUGAGAUAAAGACGTT against Arsj, 1.
As for GGGUCUGGUUCUGUAACCATT against Pou4f3, the z-score was -1.94.
With GGCACUUAAGUUUCAUAAGTT against Qars, the z-score was 0.466.
In the case of GGCUAAAACUGCACAUAAATT against Pyroxd1 it was -3.43 (active); in that of GGUCAUCGAUAAGAAAAGATT against Hunk, -1.09; in that of GCCAUACGAUCUGCAUUUCTT against Zbtb38, -1.85.
To GGAUCCUGCAUCUUAUAGUTT against Tcstv3 belongs 0.468; to GGAGACAGCAUUCAUUUAUTT against Wnt16, 0.94.
Regarding GGUGGAUAUUGAUAUCAAGTT against Fga, the z-score was 3.31 (active).
In the case of GGUUCGUCAUACCUCCUCATT against C77080, the z-score was -0.00884.
To GGGUUUCUUGAUUCUGACCTT against Ccl5 belongs -2.33 (active); to GGACCACUAGACCUGAUAATT against Itgb1bp1, 0.116.
In the case of GCGUGUCCUAUAGCAUCUGTT against Cela1, the z-score is -0.106.
As to CGAUGACGAUGCCUAACCATT against Dgkeos, the z-score is -2.34 (active).
For GGCUGUGGUAGAAAAGCUGTT against Hspg2, the z-score is -1.65.
For the sequence GGCAAAUCCCGUUCACUGATT against Magel2, the z-score is -1.08.
As to GCUUUCAAGUGGUUAUGAATT against Nsun6, the z-score was 0.0136.
For the sequence GGGAGUCCUGAAGGACUACTT against Lgmn, the z-score is -0.0947.
For CCAUGUCUUGAACUUGGAUTT against Tsks, the z-score is 0.793.
Turning to CCAGAAACCGUGAUAAAAUTT against Immp2l, the z-score was 2.12 (active).
For GGUGCUUCUCUAAGAUAAUTT against Ddias, the z-score was 0.776.
Regarding CCAAGGGUUGUUAAGUAUUTT against Cdh26, the z-score is 1.08.
Take GGUCUCUGUAGAGAUGGCATT against 6820408C15Rik: the z-score is -2.52 (active).
On to GUGUCAUUUCCCGGGACAUTT against Atp5g1, for which the z-score was 1.64.
As for GGCAGAUUGAUAAAAUUCATT against Stag1, the z-score was -0.223.
With GCAGCCAUACAGCUUAUAUTT against Cyb561d2, the z-score was 0.382.
With GGGAAUGAAAUGUUCUUCGTT against Ttl, the z-score is -0.121.
To GGAAAAGAAACCAGUUUCUTT against C230012O17Rik belongs -2.07 (active); to GGAGACUGUCAGAAAGUUATT against Olfr1164, -0.769; to GGAUCUCAGAUUUACUGUCTT against Dedd2, 0.484.
GGCUCUAGAAGCGAGAAUCTT against Six6: the z-score is -0.234.
With GGUUUUUAAGGGAAGGCCCTT against Ntmt1, the z-score was 0.284.
For the sequence GCUAAUAACUGUUCACAUATT against Magi1, the z-score is 1.97.
To GGAGAAGUUUGAAGAGAUGTT against Cct5 belongs -2.24 (active).
Turning to GCAUUGAGAUGAGAGCCUATT against Uroc1, the z-score was -0.167.
Turning to GGCUAACCAGAGGAAAAACTT against Rph3a, the z-score was -2.19 (active).
For the sequence CCAGAUGUUGGAUAAAACGTT against Fbxw10, the z-score was -0.333.
GGAAUGCAAAAAACUCUGGTT against Gzmg: the z-score was 0.906.
To GCGAUGAUGAAAGCUCAGUTT against Atad1 belongs -2.36 (active); to CCGCGCCGUUGAUUCAUUUTT against Spata17, 1.08; to GGGAGGACAGUCAUUGGUUTT against Phldb1, -1.84.
To GGAGUAGAUUUAAAAGGCATT against 4933440M02Rik belongs 0.145; to “GGCCAUUCUUUGUCACCCATT against Os9”, -2.87 (active); to GCCUGGAAUCUCUUCAUGUTT against Pde3a, 0.679.
Consider GCACUGUGAGUGGAUACUUTT against Slc5a3, for which the z-score is 0.13.
On to GGUGAAAGACCACAAAUUCTT against Prkca, for which the z-score is -0.824.
Turning to GGACAUGAUCGACGACUACTT against Zfyve28, the z-score was 0.109.
Take GGCAUCUUUUGAAACAAUATT against Ubxn8: the z-score was -1.04.
On to GGACACUUCCAUGUGCUACTT against Cep19, for which the z-score is 2.14 (active).
Consider CCCGGAGAGUCAUUUGUGUTT against Cpsf4, for which the z-score was 0.435.
On to GGCUCAAGCGAAAAGCAGATT against Serping1, for which the z-score is -0.46.
For CCAUCUGCAUCAAGAGAAATT against Kirrel2, the z-score was 0.709.
Take GGCCCAAGCUCAACACAAUTT against Aida: the z-score was 2.31 (active).
As for GGCAAAUGUGGCCGUGUUUTT against Ccne1, the z-score is 0.175.
GGUUCAGUUUGGAAAUGAATT against Rbm26: the z-score is 0.809.
For the sequence GGGACUGGAUCCUUGAUAUTT against Ebi3, the z-score is 0.677.
On to GGAUUAGGAAAGAGAGAACTT against 4930519G04Rik, for which the z-score is -1.43.
For GGAUGAUGACUUCCUAGGGTT against Cpne7, the z-score is -0.622.

Values taken from PubChem BioAssay AID1508600 (Functional Genomics Laboratory (NCATS/FGL), 2020).
